Laboratory results: PubChem BioAssay (EPA / NIEHS)
Calls of active or inactive are those of the source. Rule for the calls: active = hit-call score of the fitted dose curve at least 0.9, where 1 is the maximum; inactive = score below 0.9.

Experiment: ATG_M_19_CIS: Attagene CIS-FACTORIAL HepG2 Assay for M19 Transcription Factor (Internal Marker) (AID 2282939)
Conditions: HepG2 Attagene CIS-FACTORIAL M19 internal marker reporter; actives raise or lower the signal
Description: ATG_CIS is a cell-based, multiplexed-readout assay that uses HepG2, a human liver cell line, with measurements taken at 24 hours after chemical dosing in a 24-well plate.ATG_M_19_CIS is one of 52 assay component(s) measured or calculated from the ATG_CIS assay. It is designed to make measurements of mRNA induction, a form of inducible reporter, as detected with fluorescence intensity signals by Reverse transcription polymerase chain reaction (RT-PCR) and Capillary electrophoresis technology.Data from the assay component ATG_M_19_CIS was analyzed into 1 assay endpoint. This assay endpoint, ATG_M_19_CIS, was analyzed with bidirectional fitting relative to DMSO as the negative control and baseline of activity. Using a type of inducible reporter, measures of mRNA for gain or loss-of-signal activity can be used to understand the background control at the transcription factor-level as they relate to the gene . Furthermore, this assay endpoint can be referred to as a secondary readout, because this assay has produced multiple assay endpoints where this one serves a background control function. To generalize the intended target to other relatable targets, this assay endpoint is annotated to the background measurement intended target family, where the subfamily is internal marker.
Human liver HepG2 cells are transiently transfected with multiple reporter transcription units (MRTUs) in 6-well plates using FuGene 6 reagent (Roche; 3 ml FuGene/1 mg DNA). The MRTU constructs are regulated by a cis-regulating element (promoter). […] A major difference between the CIS and TRANS system is that in CIS activities of endogenous TFs are measured, whereas the TRANS assay evaluates changes in activities of exogenous, chimeric NR-Gal4 proteins. […] At the end of 24 hour incubation, total RNA was isolated using TriZol reagent (Invitrogen). The isolated RNA is then reverse-transcribed using oligo(dT) primer and Mo-MLV reverse transcriptase (Invitrogen) with DNAse I (Ambion) treatment for 30 min. The one-tenth of the produced cDNA was amplified by PCR using Taq DNA polymerase (Invitrogen) and two reporter sequence-specific primers. The PCR products were fluorescently labeled by primer extension with 6-arboxyfluorescein (6-FAM) 5'-labeled reporter sequence-specific primer (2 min at 95 C, 20 s at 68 C and 10 min at 72 C) and these products were digested with 5U of HpaI (New England Biolabs) for 2h at 37 C. The fragments were purified using Qiaquick PCR columns (Qiagen), analyzed on an ABI 3130xL genetic analyzer (Applied Biosystems) with peak positions identified by using a set of X-rhodamine (ROX)-labeled MapMarker1000 molecular weight standards (BioVentures). The raw capillary electrophoresis data was processed using Attagraph software (Attagene).

outcome, inactive:
CCCC[C@H]1CN(CC2CCOCC2)C(=O)OC12CCN(C1(C)CCN(C(=O)c3c(C)ncnc3C)CC1)CC2
O=C1O[C@H]([C@H](O)CO)C(O)=C1O
S=c1[nH]c2ccccc2s1
CCCCCCC(C=O)=Cc1ccccc1
CC(C)(O)c1ccc(CNC(=O)c2cccnc2Oc2ccc(F)cc2)cc1
O=C(O)c1[nH]n(-c2ccc(S(=O)(=O)O)cc2)c(=O)c1N=Nc1ccc(S(=O)(=O)O)cc1
O=C(O)c1cccnc1
O=C1c2c(O)cccc2Cc2cccc(O)c21
CC(=O)CC(c1ccccc1)c1c(O)c2ccccc2oc1=O (stereo not given)
O=C1OC(c2ccc(O)cc2)(c2ccc(O)cc2)c2ccccc21
Cc1ccc(-c2cc(C(F)(F)F)nn2-c2ccc(S(N)(=O)=O)cc2)cc1
Cn1cnc2c1c(=O)[nH]c(=O)n2C
CS(=O)(=O)c1ccc([C@@H](C[C@H]2CCC(=O)C2)C(=O)Nc2cnccn2)cc1Cl
COC(=O)CCC(=O)OC
O=C(NS(=O)(=O)/C=C/c1cccs1)c1ccc(F)cc1Br
CC(=O)S[C@H](C(=O)N[C@H]1Cc2ccccc2[C@H]2CCC[C@@H](C(=O)O)N2C1=O)C(C)C
COc1ccc(C(=O)Nc2nc3ccccc3c(NCc3ccccc3)c2C#N)cc1
CCC(C)N(C)C(=O)c1cc2ccccc2c(-c2ccccc2Cl)n1 (stereo not given)
COC(=O)CCCC(=O)OC
CCCC(=O)O
Cc1occc(=O)c1O
CCCCCCCCCC[N+](C)(C)[O-]
C/C=C/C=C/C(=O)O
C/C=C/c1ccc(OC)cc1
Oc1ccccc1O
CC(C)c1cccc(C(C)C)c1NC(=O)NS(=O)(=O)c1cc(C(C)(C)O)co1
O=[Si]=O
Cc1cc(SC2=C(O)C[C@@](CCc3ccc(N)cc3)(C(C)C)OC2=O)c(C(C)(C)C)cc1CO
CCCCC(CC)COP(=O)(OCC(CC)CCCC)OCC(CC)CCCC (stereo not given)
CC(C)(C)c1ccccc1
Nc1nc(=S)c2[nH]cnc2[nH]1
CSc1ccc(Oc2ccc(S(N)(=O)=O)cc2CN(C)C)cc1C
CC(C)COC(=O)CCCCC(=O)OCC(C)C
O=C1CCCCC1
Oc1ccc(O)cc1
Cc1cn([C@H]2C=C[C@@H](CO)O2)c(=O)[nH]c1=O
COC(=O)[C@H]1[C@H]2C[C@@H]3c4[nH]c5cc(OC)ccc5c4CCN3C[C@H]2C[C@@H](OC(=O)c2cc(OC)c(OC)c(OC)c2)[C@@H]1OC
CC(C)NCC(O)c1ccc(O)c(O)c1 (stereo not given)
O=C(Oc1ccccc1)c1cccc(C(=O)Oc2ccccc2)c1
CCCCC(CC)COC(=O)CCCCCCCC(=O)OCC(CC)CCCC (stereo not given)
